The sample as a whole holds a higher share of hits than the screen did.
Vaccinia Venus = inhibitors of vaccinia virus (Venus reporter); Vaccinia virus Venus reporter expression, fluorescence; Potency, µM (highest dose often 36.5 µM), inactives show top-dose activity change, negative = inhibition, actives largely listed as inhibitors; hit rate 0.46% among 330,000; AID 720580; calls by dose curve; tested in A549 cells; note: potency is the fitted concentration of half-maximal effect; % is set by controls: 0 for no effect and ±100 for the full control effect; nearly all actives have a fitted effect of over 30% in size
Shiga toxin inh = blocks Shiga toxin action in Vero cells | inhibition, % at 38.7 µM | hit rate 9.2% among 290,000 | Vero cells, Shiga toxin protein synthesis inhibition reporter | AID 2315; in the data active = inhibition mostly above about 28%, no sharp cut-off; inactive = mostly below about 43%; note: 0% is about no effect
Vaccinia mCherry = vaccinia inhibition (mCherry reporter). AID 720579. hit rate 0.63% among 310,000. Vaccinia virus mCherry reporter infection, fluorescence. Potency, µM (doses to about 36.5 µM), inactives show at the top dose activity change, negative = inhibition, most hits filed as inhibitors; calls by dose curve; tested in A549 cells; note: potency is the fitted concentration of half-maximal effect; % is set by controls: 0 for no effect and ±100 for the full control effect; nearly all actives have a fitted effect of over 35% in size
CHX counter = affects cycloheximide protein synthesis inhibition readout, counter-screen. max response, %. cell reporter, cycloheximide protein synthesis inhibition counterscreen. hit rate 12% among 300,000. AID 2314; in the data active = max response mostly above about 13%, no sharp cut-off; inactive = mostly below about 14%; note: read at 38.3 µM for the half of the compounds with a filed dose; 0% is about no effect
LASV entry inh = inhibitors of Lassa virus binding or cell entry; Lassa virus pseudotype entry inhibition, cell reporter; Potency, µM (top dose mostly 37.9 µM), for the others: at the top dose activity change, negative = inhibition, hits mostly inhibitors; hit rate 1.2% among 300,000; AID 540256; calls by dose curve; tested in HEK293 cells; note: potency is the fitted concentration of half-maximal effect; % is set by controls: 0 for no effect and ±100 for the full control effect; nearly all actives have a fitted effect of over 50% in size
Marburg entry inh = blocks Marburg virus binding to or entry into cells. AID 540276. Potency, µM (doses to about 37.8 µM), for inactives: top-dose activity change, negative = inhibition, most hits filed as inhibitors. hit rate 1.8% among 300,000. Marburg virus pseudotyped entry inhibition, cell reporter; calls by dose curve; tested in HEK293 cells; note: potency is the fitted concentration of half-maximal effect; % is set by controls: 0 for no effect and ±100 for the full control effect
Starred values were filed as active, the others as inactive; [ ] = dose if it differs, or a comment.

What do the screens show for `CC(C)(C)c1ccc(OC(=O)c2ccccc2)cc1`?
Vaccinia Venus: -12.5%; Shiga toxin inh: 17.6; Vaccinia mCherry: inactive; CHX counter: -2.0; LASV entry inh: 11.1%[46.1 µM]; Marburg entry inh: 4.0%[46.1 µM]

How did CCOC(=O)c1c(S(=O)(=O)N2CCCC(C(=O)Nc3cc(C)ccn3)C2)c(C)n(C)c1C (stereo unspecified) do in these assays?
Vaccinia Venus: -2.0%; Vaccinia mCherry: -10.7%; LASV entry inh: -3.1%[46.1 µM]

How did Cc1ccc(C(=O)Nc2cnc3ccccc3c2)cc1 do in these assays?
Vaccinia Venus: -24.7%; Shiga toxin inh: -27.5; Vaccinia mCherry: -27.2%; CHX counter: -10.0; LASV entry inh: 5.01µM*; Marburg entry inh: inconclusive

How did Nc1no[n+]([O-])c1-c1ccccc1 do in these assays?
Vaccinia Venus: -8.6%; Shiga toxin inh: -5.9; Vaccinia mCherry: -15.8%; CHX counter: -0.9; LASV entry inh: -17.5%; Marburg entry inh: -25.5%[14.2 µM]

How did Cc1cc(C)c2nc(NC(=O)c3ccc([N+](=O)[O-])o3)sc2c1 do in these assays?
Vaccinia Venus: inconclusive; Vaccinia mCherry: 10µM*; CHX counter: -1.6; LASV entry inh: inconclusive; Marburg entry inh: -4.7%

Results for CCc1ccc(N(CC)C(=O)c2ccc3c(=O)n4c(nc3c2)CCCCC4)cc1 ?
Vaccinia Venus: inconclusive; Vaccinia mCherry: inconclusive; LASV entry inh: -24.1%[46.1 µM]; Marburg entry inh: -20.0%[46.1 µM]

What do the screens show for `Cc1ccc(-c2nnc(SCC(=O)NC3CC3)o2)cc1`?
Vaccinia Venus: -23.2%; Shiga toxin inh: 60.8*; Vaccinia mCherry: inactive; CHX counter: 23.8*; LASV entry inh: 16.9%[46.1 µM]; Marburg entry inh: inconclusive

What do the screens show for `Cc1ccc(-c2cc(C(=O)Nc3ccncc3)c3ccccc3n2)cc1`?
Vaccinia Venus: 0.9%; Vaccinia mCherry: -10.0%; LASV entry inh: inconclusive; Marburg entry inh: inconclusive

Results for O=C1c2ccccc2S(=O)(=O)N1CC(O)COc1ccc(Br)cc1 (stereo unspecified) ?
Shiga toxin inh: 33.4; CHX counter: 28.1*; LASV entry inh: 17.2%; Marburg entry inh: inconclusive

Results for COc1cc(/C=C2\SC(=S)N(CCC(=O)Nc3ccccc3O)C2=O)cc(OC)c1OC ?
Shiga toxin inh: 26.1; CHX counter: -2.4

How did S=C(NCc1ccco1)Nc1ccc(Br)cc1Cl do in these assays?
Vaccinia Venus: -17.8%; Shiga toxin inh: 28.2; Vaccinia mCherry: -24.1%; CHX counter: 18.3*; LASV entry inh: 8.1%; Marburg entry inh: -14.5%[46.1 µM]

How did O=C(c1cccc(F)c1F)N1CCOc2ccc(CN3CCN(Cc4ccccn4)CC3)cc2C1 do in these assays?
Vaccinia Venus: -11.2%; Vaccinia mCherry: -14.6%

How did O=[N+]([O-])c1cccc(C2NCC(c3ccccc3Cl)c3c2[nH]c2ccccc32)c1 (stereo unspecified) do in these assays?
Vaccinia Venus: -17.6%; Shiga toxin inh: -5.3; Vaccinia mCherry: -6.3%; CHX counter: 0.7; LASV entry inh: 14.1µM*; Marburg entry inh: inconclusive

How did O=C(NNC(=S)NC(=O)c1cccc([N+](=O)[O-])c1)c1ccc(O)cc1 do in these assays?
Vaccinia Venus: -16.8%; Shiga toxin inh: 53.3*; Vaccinia mCherry: -23.9%; CHX counter: 31.9*; LASV entry inh: 19.7%; Marburg entry inh: 15.1%

How did O=C(O)c1ccc(S(=O)(=O)NN=Cc2c[nH]c3ccccc23)cc1 do in these assays?
Vaccinia Venus: -8.8%; Vaccinia mCherry: -20.2%

How did O=C1/C(=C\c2ccccc2)CN(C(=O)CCN2CCCCC2)C/C1=C/c1ccccc1 do in these assays?
Vaccinia Venus: 11.2µM*; Vaccinia mCherry: 12.6µM*; LASV entry inh: inconclusive; Marburg entry inh: 1µM*

Results for COc1cc(C(=O)N/N=C(\C)c2ccccn2)cc(OC)c1OC ?
Vaccinia Venus: inconclusive; Shiga toxin inh: -13.1; Vaccinia mCherry: inconclusive; CHX counter: 7.9; LASV entry inh: inconclusive; Marburg entry inh: inconclusive

Results for COc1ccccc1CC(=O)Nc1nc(-c2ccc(F)c(F)c2)cs1 ?
Vaccinia Venus: -17.9%; Shiga toxin inh: 43.9*; Vaccinia mCherry: inconclusive; CHX counter: 25.6*; LASV entry inh: inconclusive; Marburg entry inh: inconclusive

How did COc1ccc(OC)c2sc(NC(=O)C3=COCCO3)nc12 do in these assays?
Vaccinia Venus: -22.9%; Shiga toxin inh: 29.0; Vaccinia mCherry: -18.4%; CHX counter: -1.1

How did O=C1/C(=C/c2cccs2)Cc2ccccc21 do in these assays?
Vaccinia Venus: -9.1%; Shiga toxin inh: 157.0*; Vaccinia mCherry: -15.1%; CHX counter: 36.0*; LASV entry inh: 20.4%; Marburg entry inh: 3.1%

Results for Cc1ccccc1-n1c(C)cc(/C=C(\C#N)C(=O)NCC2CCCO2)c1C (stereo unspecified) ?
Vaccinia Venus: -9.6%; Shiga toxin inh: 122.6*; Vaccinia mCherry: -13.9%; CHX counter: 65.1*; LASV entry inh: 14.6µM*; Marburg entry inh: -39.6%

How did Clc1ccc(CNc2ncnc3nc[nH]c23)cc1 do in these assays?
Vaccinia Venus: -28.1%; Vaccinia mCherry: inconclusive

Results for COc1cccc(NC(=O)c2ccccc2Br)c1 ?
CHX counter: 28.2*

What do the screens show for `O=C(NCCC1=CCCCC1)c1ccc2c(c1)ncn2-c1ccc(F)c(F)c1`?
Vaccinia Venus: -1.3%; Vaccinia mCherry: -1.6%; LASV entry inh: 3.7%[46.1 µM]

How did Cc1[nH]c2ccccc2c1C(=O)C(=O)N1CCOCC1 do in these assays?
Shiga toxin inh: 10.6; CHX counter: -1.6

How did COc1cccc(OCc2cc(C(=O)N(C)Cc3nccn3C)no2)c1 do in these assays?
Shiga toxin inh: 136.0*; CHX counter: 52.6*

Results for COc1ccc(CN(C)CCCn2cnc3c(OCc4ccccc4)ncnc32)cc1OC ?
Vaccinia Venus: -11.2%; Vaccinia mCherry: inconclusive

What do the screens show for `S=c1[nH]nc(COc2ccccc2)n1/N=C/c1ccc(Br)s1`?
Vaccinia Venus: -5.8%; Shiga toxin inh: -20.4; Vaccinia mCherry: -10.7%; CHX counter: -3.5; LASV entry inh: inconclusive; Marburg entry inh: 20.8%

Results for CC(C)CCNC(=O)C1CC(c2cccc([N+](=O)[O-])c2)=NO1 (stereo unspecified) ?
Vaccinia Venus: -8.4%; Shiga toxin inh: -10.6; Vaccinia mCherry: inconclusive; CHX counter: -4.0

What do the screens show for `Cc1nc2cc(NC(=O)Nc3cccc([N+](=O)[O-])c3)ccc2n1C`?
Vaccinia Venus: -19.6%; Vaccinia mCherry: -27.5%; CHX counter: 45.7*; LASV entry inh: inconclusive; Marburg entry inh: inconclusive

What do the screens show for `Cc1ccc(-c2nnnn2CS(=O)(=O)c2ccccc2)cc1`?
Shiga toxin inh: 19.7; CHX counter: 19.2*; LASV entry inh: 19.2%; Marburg entry inh: 0.3%

How did COc1nc(C)ccc1-c1noc(-c2cccs2)n1 do in these assays?
Vaccinia Venus: -7.8%[7.34 µM]; Shiga toxin inh: 139.6*; Vaccinia mCherry: inactive[7.34 µM]; CHX counter: 57.8*; LASV entry inh: -28.6%; Marburg entry inh: 11.2µM*

Source: PubChem (National Center for Advancing Translational Sciences (NCATS))
